RecA intein inh – blocks M. tuberculosis RecA intein splicing; inhibition, % (test concentration not listed); cell-free RecA intein splicing, fluorescence; hit rate 0.75% among 290,000; P9WHJ3; in the data active means inhibition above about 30%
SARS 3CLpro inh – SARS-CoV 3CLpro protease inhibition. recombinant SARS-CoV 3CLpro, quenched FRET peptide cleavage. inhibition, % at 6 µM. hit rate 0.14% among 290,000. AID 1706; in the data active means inhibition above about 12%
CCHFV vOTU inh – CCHFV vOTU protease inhibition; hit rate 0.55% among 370,000; inhibition, % at 11.5 µM; Pep-AMC fluorescence; in the data active means inhibition above about 30%
VHR inh abs – inhibitors of human VHR1 phosphatase (DUSP3) | P51452 | recombinant VHR phosphatase, pNPP absorbance | inhibition, % at 13.3 µM | hit rate 0.52% among 290,000 | AID 1654; in the data active means inhibition above about 50%
Target sequence (P51452 whole entry, looked up): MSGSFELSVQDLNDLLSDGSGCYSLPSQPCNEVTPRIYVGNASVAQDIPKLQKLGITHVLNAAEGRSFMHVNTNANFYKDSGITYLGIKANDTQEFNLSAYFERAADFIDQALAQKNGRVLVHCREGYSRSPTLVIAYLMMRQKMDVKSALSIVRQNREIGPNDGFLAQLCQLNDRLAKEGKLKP
FBA Mtb inh – Mtb fructose-bisphosphate aldolase inhibition; inhibition, % at 1 µM; AID 588726; hit rate 2.3% among 360,000; purified M. tuberculosis FBA, fluorescence read-out
Target sequence (P9WQA3 whole entry, looked up): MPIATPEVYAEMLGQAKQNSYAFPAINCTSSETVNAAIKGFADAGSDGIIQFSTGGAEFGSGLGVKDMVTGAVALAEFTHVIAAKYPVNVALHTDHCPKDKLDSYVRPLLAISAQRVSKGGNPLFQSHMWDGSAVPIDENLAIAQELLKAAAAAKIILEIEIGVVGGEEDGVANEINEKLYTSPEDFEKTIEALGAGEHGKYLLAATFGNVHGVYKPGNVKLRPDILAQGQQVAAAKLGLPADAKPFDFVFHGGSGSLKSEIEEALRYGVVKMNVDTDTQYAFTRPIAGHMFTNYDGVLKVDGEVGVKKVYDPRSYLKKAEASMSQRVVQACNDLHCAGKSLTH
GDH-TPI counter-1 – GDH-TPI coupled enzyme inhibition counter-screen | GDH-TPI coupled enzyme counterscreen, NADH absorbance | inhibition, % at 4.8 µM | hit rate 1.2% among 360,000 | AID 588335; in the data active means inhibition above about 30%
Mtb FBA inh conf – confirmation of M. tuberculosis fructose-bisphosphate aldolase inhibitors | purified M. tuberculosis FBA, fluorescence read-out | shares compounds with FBA Mtb inh | AID 651616 | inhibition, % at 1 µM | hit rate 78% among 5,600
GDH-TPI counter-2 – counter-screen for M. tuberculosis FBA inhibitors: GDH-TPI coupled enzyme inhibition | shares compounds with FBA Mtb inh | GDH-TPI coupled enzyme counterscreen, fluorescence | inhibition, % at 1 µM | hit rate 81% among 5,600; in the data active means inhibition above about 10%
Of the large screens only hits and unclear results are named; the others gave an inactive call (follow-up assays come after a bar, where shown). In the library only some 4.7% were active in any assay of this set; here they are far more common. Unless noted, no stated cut-off is given here; in the data, active means inhibition above about 27%; inactive means the rest.

CCN1CCSc2ccc(C(=O)NCc3cc(Br)ccc3OC)cc21	FBA Mtb inh 36.6 | Mtb FBA inh conf 101.6 | GDH-TPI counter-2 75.8
COc1cc(OC)cc(C(=O)NNC(=O)C(CCC(N)=O)NS(=O)(=O)c2ccc(Cl)cc2)c1 (configuration not stated)	none (no result: RecA intein inh, SARS 3CLpro inh, VHR inh abs)
COc1ccc(S(=O)(=O)Oc2ccccc2C(N)=O)cc1	none (no result: RecA intein inh, SARS 3CLpro inh, VHR inh abs)
Cc1nn(C)cc1CN1CCCC(C(=O)c2ccc(-c3ccccc3)cc2)C1 (configuration not stated)	none
Nc1nc(-c2ccco2)nn1C(=O)c1ccccc1	none
CCN(CC)C(=O)Cc1c(O)c2ccccc2[nH]c1=O	FBA Mtb inh 29 | Mtb FBA inh conf 98 | GDH-TPI counter-2 70
Cc1c(C)c2ccc(OC(C)C(=O)NCCCN3CCOCC3)c(C)c2oc1=O (configuration not stated)	FBA Mtb inh 32 | Mtb FBA inh conf 74 | GDH-TPI counter-2 60
COc1ccccc1-n1c(=O)[nH]c2c(C(N)=O)nc(C3CCCCC3)nc21	FBA Mtb inh 27.2 | Mtb FBA inh conf active | GDH-TPI counter-2 active
Cc1nc(-c2ccccc2)ccc1C(=O)O	none
O=C(Cc1cccs1)Nc1ccc(-c2nnc(-c3ccco3)o2)cc1	FBA Mtb inh 49 | Mtb FBA inh conf 83 | GDH-TPI counter-2 67
COC(=O)c1cc2c(ccn2-c2ccc(F)cc2)n1CC(=O)N1CCN(C(=O)c2ccco2)CC1	FBA Mtb inh 28.7 (no result: RecA intein inh) | Mtb FBA inh conf active | GDH-TPI counter-2 197.0
COc1ccccc1C(=O)NCC(=O)OCC(=O)N(CC(C)C)c1c(N)n(Cc2ccccc2)c(=O)[nH]c1=O	none (no result: SARS 3CLpro inh, VHR inh abs)
OCC[C@@H]1C[C@H](O)[C@@H](O)[C@]2(OCc3ccc(CO)cc32)O1	none (no result: RecA intein inh, SARS 3CLpro inh, VHR inh abs, GDH-TPI counter-1)
COc1ccc(C2=Nn3c(nnc3-c3ccccc3)SC2)cc1OC	none
C[C@@H]1CN([C@H](C)CO)S(=O)(=O)c2ccc(-c3ccc(C#N)cc3)cc2O[C@H]1CN(C)C(=O)Nc1cc(F)ccc1F	none (no result: RecA intein inh, SARS 3CLpro inh, VHR inh abs)
Cc1cc(Cn2nc(C(=O)NCc3cccc(C(F)(F)F)c3)cc2-c2ccccc2)on1	none (no result: RecA intein inh, SARS 3CLpro inh, VHR inh abs)
CN1CCSc2ccc(C(=O)Nc3ccc(Cl)cc3)cc21	FBA Mtb inh 33.2 | Mtb FBA inh conf inactive | GDH-TPI counter-2 inactive
CCCCNC(=O)C1CCCN1C(=O)Nc1cccc(C)c1 (configuration not stated)	none (no result: RecA intein inh, SARS 3CLpro inh, VHR inh abs, FBA Mtb inh, GDH-TPI counter-1)
COc1ccc(-c2csc(C)n2)cc1OC	none
COc1ccccc1-n1c(=O)[nH]c2c(C(N)=O)nc(-c3cccnc3)nc21	FBA Mtb inh 38.9 (no result: SARS 3CLpro inh) | Mtb FBA inh conf inactive | GDH-TPI counter-2 inactive
Cc1cccc(C(=O)Nc2cccc(C(=O)N/N=C/c3ccccn3)c2)c1	FBA Mtb inh 48 | Mtb FBA inh conf inactive | GDH-TPI counter-2 inactive
Cc1cc(N2CCOCC2)nc2ccc(NC(=O)CCC(=O)N3CCCCC3)cc12	FBA Mtb inh 36.9 | Mtb FBA inh conf 43.8 | GDH-TPI counter-2 32.9
COc1cc2c(cc1O)CC1c3c(cc(O)c(OC)c3-2)CCN1C (configuration not stated)	FBA Mtb inh 27.0 | Mtb FBA inh conf 101.0 | GDH-TPI counter-2 95.1
O=C(NC1CCCCC1c1ccccc1)c1ccccc1 (configuration not stated)	none (no result: RecA intein inh, SARS 3CLpro inh, VHR inh abs)
Cc1ccc(C2=CC(c3ccccc3)n3ncnc3N2)cc1 (configuration not stated)	FBA Mtb inh 67 (no result: SARS 3CLpro inh, VHR inh abs) | Mtb FBA inh conf 88 | GDH-TPI counter-2 67
Cc1oc2ccccc2c1-c1cn2c(n1)SCC2	FBA Mtb inh 102 | Mtb FBA inh conf 52 | GDH-TPI counter-2 41
CN1CCN(C(=O)CCc2nc3ccccc3n2-c2ccccc2)CC1	none
CCc1cc(=O)oc2cc(C)cc(OCC(=O)N3CCC(C(=O)O)(c4ccccc4)CC3)c12	FBA Mtb inh 87.7 (no result: RecA intein inh) | Mtb FBA inh conf inactive | GDH-TPI counter-2 inactive
CCCCNC(=O)COC(=O)CNC(=O)c1cc(Cl)cc([N+](=O)[O-])c1	none
Cc1cc(=O)oc2cc(NC(=O)C(C)Oc3ccc(F)cc3)ccc12 (configuration not stated)	FBA Mtb inh 32.9 (no result: SARS 3CLpro inh, VHR inh abs) | Mtb FBA inh conf 177.2 | GDH-TPI counter-2 143.7
Cc1ccccc1OC(C)C(=O)NCCCN1CCOCC1 (configuration not stated)	none
O=C(O)CCc1nn2c3ccccc3nc2n(CCN2CCCCC2)c1=O	FBA Mtb inh 34.6 | Mtb FBA inh conf 117.4 | GDH-TPI counter-2 88.2
CCc1ccc2nc(N=C(N)N)nc(C)c2c1	FBA Mtb inh 40.0 | Mtb FBA inh conf 177.3 | GDH-TPI counter-2 133.0
CC(Oc1ccc2ccc(=O)oc2c1)C(=O)NCC1CCC(C(=O)O)CC1 (configuration not stated)	none
Clc1ccc(-c2nnc(-c3ccco3)o2)cc1	FBA Mtb inh 72 | Mtb FBA inh conf active | GDH-TPI counter-2 active
CC(C)(C)OC(=O)NCC(=O)Oc1cc2oc(=O)cc(-c3ccccc3)c2cc1Cl	none
CCN(CC)C(=O)Cn1cc(S(=O)(=O)CC(=O)NC2CCCCC2)c2ccccc21	FBA Mtb inh 32.9 | Mtb FBA inh conf 98.9 | GDH-TPI counter-2 83.4
Cc1ccc(-c2nc(CN3CCCCC3)cc(CN3CCCCC3)c2O)cc1	FBA Mtb inh 59 | Mtb FBA inh conf 144 | GDH-TPI counter-2 122
C[C@H]1CN([C@@H](C)CO)C(=O)c2cc(-c3cccc(F)c3)cnc2O[C@H]1CN(C)C(=O)c1cnccn1	none (no result: RecA intein inh, SARS 3CLpro inh, VHR inh abs)
O=C(O/N=C\c1ccc(N2CCCCC2)c([N+](=O)[O-])c1)c1cccc(Cl)c1	none
COc1ccc(S(=O)(=O)N2CCCCCC2)cc1C(=O)Nc1ccc(C(=O)N(C)C)cc1	none (no result: RecA intein inh, SARS 3CLpro inh, VHR inh abs)
C#CCCC(=O)O[C@H]1CCC[C@@]2(C(=O)N(Cc3ccccc3)c3ccccc32)[C@H]1NC(=O)CCc1ccccc1	none (no result: RecA intein inh, SARS 3CLpro inh, VHR inh abs, FBA Mtb inh, GDH-TPI counter-1)
CCOc1ccc(NC(=O)COC(=O)c2ccc(S(=O)(=O)N3CCOCC3)cc2)cc1	none (no result: RecA intein inh, SARS 3CLpro inh, VHR inh abs)
Nc1ccccc1C(=O)NC1CCCNC1=O (configuration not stated)	FBA Mtb inh 61.4 (no result: SARS 3CLpro inh, VHR inh abs) | Mtb FBA inh conf active | GDH-TPI counter-2 active
Cc1ccc(-n2c(-c3ccco3)nc3nc4ccccc4nc32)cc1F	FBA Mtb inh 33 | Mtb FBA inh conf 77 | GDH-TPI counter-2 62
C/C=C(\C)C(=O)OC(C)(C)[C@@H]1Cc2cc3ccc(=O)oc3cc2O1	FBA Mtb inh 92.6 (no result: RecA intein inh, SARS 3CLpro inh, VHR inh abs) | Mtb FBA inh conf 156.7 | GDH-TPI counter-2 113.8
CN(C)C1(CNCC(O)c2ccccc2)CCCCC1 (configuration not stated)	FBA Mtb inh 30.0 | Mtb FBA inh conf 120.7 | GDH-TPI counter-2 106.3
CCCc1cc(=O)oc2cc(C)cc(OC(C)C(=O)NCCN3CCOCC3)c12 (configuration not stated)	FBA Mtb inh 61 | Mtb FBA inh conf 54 | GDH-TPI counter-2 43
Cc1c(Cc2ccccc2)c(=O)oc2cc(OCC(=O)NCC3CCC(C(=O)O)CC3)ccc12 (configuration not stated)	FBA Mtb inh 104.1, GDH-TPI counter-1 34.3 (no result: RecA intein inh) | Mtb FBA inh conf inactive | GDH-TPI counter-2 inactive

Bioassay records: PubChem, several laboratories
